Compound activity (PubChem BioAssay)
Shown are actives, neighbours in structure and some others; about 0.81% of the full set was active somewhere.
TRPML1 agonist: agonists of human TRPML1 channel; TRPML1-expressing cells, Ca2+ dye fluorescence, FDSS; activation, % (test concentration not listed); Q9GZU1; AID 624414; actives 0.12% (n = 410,000); in the data active = activation above about 50%; note: 0% is about no effect
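In this qHTS format, compounds were pin-transferred onto Ca8-dye-loaded TRPML1-DL cells induced with Tet overnight, and intracellular Ca2+ fluorescence was recorded kinetically for 110 s after a 10 s baseline. A subsequent 4uM final 54-4 (EC80) addition followed by a second 110 s read served as the antagonist phase.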
TRHR enhancer: allosteric enhancers of human TRH receptor; TRHR cells, fluo-8 calcium fluorescence, EC20 TRH enhancement; enhancement, % at 2 µM; actives 0.66% (n = 360,000); AID 493056; in the data active = enhancement above about 30%; note: 0% is about no effect
Target sequence (P34981 whole entry, looked up): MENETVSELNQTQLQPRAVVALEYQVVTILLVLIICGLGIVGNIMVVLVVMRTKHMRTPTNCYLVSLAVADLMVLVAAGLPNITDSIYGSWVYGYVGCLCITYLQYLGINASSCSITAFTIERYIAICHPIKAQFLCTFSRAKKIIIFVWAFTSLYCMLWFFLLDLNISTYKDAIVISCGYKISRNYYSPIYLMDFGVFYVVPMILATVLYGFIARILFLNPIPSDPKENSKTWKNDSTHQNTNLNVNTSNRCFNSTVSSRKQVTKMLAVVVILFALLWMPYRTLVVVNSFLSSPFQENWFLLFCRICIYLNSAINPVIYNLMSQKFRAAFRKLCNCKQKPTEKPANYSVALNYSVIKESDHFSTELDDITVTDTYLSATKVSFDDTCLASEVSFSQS
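TRHR-expressing cells loaded with fluo-8 calcium dye were read kinetically (ex 480/em 530) during compound addition, then stimulated with an EC20 of TRH (10 nM final). Enhancement of the Gq-mediated intracellular calcium response was scored.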
TRPML1 blocker: human mucolipin-1 channel inhibition. AID 624415. Q9GZU1. activity change, negative = inhibition, % (no concentration beside the values). TRPML1-inducible cells, Ca2+ dye fluorescence, FDSS; hits give low values; inhibition of EC80 agonist-evoked calcium signal. actives 0.02% (n = 390,000); in the data active = activity change below about -50%;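 note: stimulus is agonist 54-4 at its EC80 concentration; % is set by controls: 0 for no effect and ±100 for the full control effect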
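TRPML1-DL cells, Tet-induced overnight (~16 h, 37 °C) at 1,500 cells/well, were loaded with Ca8 no-wash dye plus quencher for 45-90 min at room temperature. Compounds were pinned during FDSS kinetic reading; agonist 54-4 at EC80 (4 uM final) then added.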
TRHR agonist: activates the human TRH receptor. P34981. TRHR cells, calcium flux fluo-8, FDSS agonist mode. activation, % at 2 µM. actives 0.18% (n = 360,000); in the data active = activation above about 30%; note: 0% is about no effect
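Agonist-mode FDSS calcium read (Ex 480/Em 530, 1 s cycles) in 1536-well TRHR cells with fluo-8 dye, after 10-cycle baseline and 23 nL compound addition; TRH at EC20 (10 nM final) added afterwards for the enhancer phase.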
The depositor's hits bear a star; . = not tested or not shown; ! = not confirmed by another sample.

SMILES | TRPML1 agonist | TRHR enhancer | TRPML1 blocker | TRHR agonist
CCCCOc1cccc(C(=O)Nc2cccc(-c3nc4ncccc4o3)c2C)c1 | 0 | 43* | -11 | -2
O=[N+]([O-])c1ccc(/C=C/C2=NN(c3ccccc3)C(c3ccco3)C2)cc1 (stereo not given) | 60* | -3 | -13 | 0
COc1ccc2nc(/N=C\N(C)C)sc2c1 | 1 | 5 | 4 | 0
Cc1cc(OCC(=O)N[C@@H](CSCc2ccccc2)C(=O)O)c2c(C)c(C)c(=O)oc2c1 | . | 41* | . | 0
O=C1/C(=C/c2cccc(O)c2)SC(=S)N1CC1CCCO1 (stereo not given) | 1 | 1 | -7 | 1
O=C(OCn1nnc2ccccc2c1=O)c1ccc(Br)o1 | -1 | 33* | 14 | -1
C[N+]1(CC(=O)c2ccc(I)cc2)CCCc2ccccc21 (stereo not given) | -1 | . | . | .
CCOc1ccccc1NC(=O)c1ccc(S(=O)(=O)N2CCCCC2)cc1 | 2 | 32* | -3 | -1
Cc1cccc(-n2c(O)c(/C=N/NC(=O)c3ccccc3Cl)c3ccccc3c2=O)n1 | 3 | 15 | 11 | 5
O=C(c1ccc2c(Cl)c3c(nc2c1)CCCC3)N1CCN(c2ccc(Cl)cc2)CC1 | -1 | 3 | 0 | 0
CC(=O)c1ccc(S(=O)(=O)NCc2cccnc2)cc1 | 0 | 5 | -6 | 0
Cc1ccc2nc3c(cc2c1)c(NC(=O)C1CCCO1)nn3CC(C)C (stereo not given) | 1 | 6 | 1 | 0
Cc1ccc(NC(=O)C(=O)NCC2OCCc3ccccc32)cc1 (stereo not given) | 0 | 33* | -12 | 0
COc1ccc(N=Nc2nc3cc(Br)c(Br)cc3n2C)c(OC)c1 | 4 | -2 | 5 | 55*
N#C/C(=C\c1cccc(NC(=O)c2ccccc2Cl)c1)C(=O)NCCc1ccccc1 | 0 | 35* | 24 | 1
O=[N+]([O-])c1ccc(C2=NN(c3ccccc3)C(c3ccco3)C2)cc1 (stereo not given) | 55* | 2 | 4 | 59*
COc1cccc(NS(=O)(=O)c2c(C(=O)N3CCCCCC3)c(C)n(C)c2C)c1 | 0 | 33* | 29 | -1
Cc1cc(C)cc(NC(=O)[C@H](Cc2c[nH]c3ccccc23)NC(=O)[C@@H]2Cc3ccccc3CN2)c1 | . | 0 | . | 0
Cc1ccc2cc(CN(Cc3cccs3)Cc3nnnn3C(C)(C)C)c3nnnn3c2c1 | . | 32* | . | 0
Cc1cc2c(s1)c1cnn(Cc3ccc(C(F)(F)F)cc3)c(=O)c1n2C | . | -1 | . | 0
O=C1c2cccc([N+](=O)[O-])c2C(=O)N1c1c[nH]c(=O)[nH]c1=O | -1 | 30* | -8 | 0
O=C(c1cc(-c2ccccc2)on1)N1CCc2ccccc2C1 | 0 | 36* | -1 | 1
CC[N+]1(CC(=O)c2cccs2)CCCCC1 | 0 | . | . | .
Cc1cccc[n+]1CC(=O)N1c2ccccc2Sc2ccccc21 | 0 | 31* | 17 | -2
N#CC(C#N)=C1C=C2C=C(N3CCOCC3)CCC2CC1 (stereo not given) | 123* | -20 | -7 | 231*
SMILES | TRPML1 agonist | TRHR enhancer | TRPML1 blocker | TRHR agonist
CCN(CC)CCN(C(=O)c1ccco1)c1nc2c(C)c(C)ccc2s1 | 2 | 38* | 58 | -1
COc1ccc2oc(=O)c(-c3nc(-c4cc(OC)c(OC)c(OC)c4)no3)cc2c1 | 0 | 31* | -11 | 0
N#Cc1ccc(COc2ccc(CCO)cc2-n2nc3ccccc3n2)cc1 | -1 | 16 | -4 | -1
COC(=O)c1cc2c([nH]c1=O)CC(c1ccccc1)CC2=O (stereo not given) | -1 | . | . | .
COc1ccc(/C=c2\s/c(=C/C(=O)c3ccc(C)cc3)[nH]c2=O)cc1OC | 21 | 7 | 11 | 36*
O=C(CNC(=O)c1cccnc1)c1ccc(F)cc1 | 0 | . | . | .
C/C=C(\C)CN1CCc2cc(OC)c(OC)cc2C1 | 1 | 32* | -7 | 0
COc1ccccc1NC(=O)c1ccc(NC(=O)COC(=O)C(C)C)cc1 | 0 | 34* | 32 | 0
COc1ccc(OC)c(-c2cc(C(=O)N3CCOCC3)no2)c1 | 0 | 37* | 2 | -1
COc1cc(CN2CCNC(=O)C2CC(=O)NC2CCCCC2)cc(OC)c1 (stereo not given) | 0 | 19 | -10 | 0
Cn1cc(Br)c(C(=O)NNC(=O)c2ccc(Br)cc2)n1 | 1 | 1 | -3 | 0
N=c1oc2cc(O)ccc2cc1C(=O)Nc1nc2ccccc2s1 | 4 | 2 | 34 | 3
CCN1CCc2c(sc(NC(=S)NC(=O)c3cccc(F)c3)c2C(N)=O)C1 | 8 | . | . | .
O=C(CNC(=O)c1ccc(-c2ccccc2)cc1)OC(C(=O)Nc1cc(C(F)(F)F)ccc1Cl)c1ccccc1 (stereo not given) | . | 11 | . | 2
